{"source": "PubChem BioAssay (NCI)", "note": "This is part of a sample that, as a whole, favours compounds with a hit. Of some 83,000 tested, about 20% had one in any assay.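 Step 1: grow cells in 96-well plates. Step 2: add test compound at a single concentration. Step 3: incubate 48 h. Step 4: record percent growth.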 Values without a mark were called inactive. Calls of active or inactive are those of the source. Rule for the calls: active = growth percent below 10; inactive = the rest.", "data": [{"test_system": "K-562 leukemia", "experiment": "NCI-60 one-dose screen, 48 h (100 = growth as untreated, 0 = no growth, -100 = all killed)", "conditions": "10 µM", "values": [{"smiles": "C=C1CCC2C3(C)COC(c4cc(F)cc(F)c4)OC3CCC2(C)C1C/C=C1/C(=O)OCC1O", "note": "(stereo not given)", "growth": "12.7%"}, {"smiles": "Cc1cc(C(F)(F)F)ccc1C(=O)Nc1sc2c(c1C#N)CCC(=O)C2", "growth": "2.39% (active)"}, {"smiles": "N#Cc1c(Cl)nc(SCc2ccc(F)cc2)nc1-c1ccc(F)cc1", "growth": "69.8%"}]}, {"test_system": "MALME-3M melanoma", "experiment": "NCI-60 one-dose screen, 48 h (100 = growth as untreated, 0 = no growth, -100 = all killed)", "conditions": "10 µM", "values": [{"smiles": "COc1ccc(N2N=C(c3ccc4c(c3)OCCO4)CC2c2cccc(NC(=O)CCCNS(=O)(=O)c3ccc(F)cc3)c2)cc1", "note": "(stereo not given)", "growth": "79.7%"}, {"smiles": "COc1cc(/C=N/NC(=O)c2ccc3nc(-c4ccc(Cl)cc4)[nH]c3c2)cc(OC)c1OC", "growth": "-92.8% (active)"}, {"smiles": "O=C(N=Nc1c(O)[nH]c2ccc(Br)cc12)c1ccc2nc(-c3ccccc3)[nH]c2c1", "growth": "-99.2% (active)"}, {"smiles": "COc1ccccc1[C@H]1C(C(=O)c2ccc(Cl)cc2)C2(N[C@@H]1c1ccccc1)C(=O)Nc1ccc(Cl)cc12", "note": "(stereo not given in full)", "growth": "-24.8% (active)"}, {"smiles": "O=c1cc(-c2ccccc2)oc2cc(OCCCNCc3ccccc3)cc(O)c12", "growth": "-94.3% (active)"}, {"smiles": "O=C1Nc2cc(-c3ccc(NC(=O)c4cccs4)cc3)ccc2/C1=C/c1ccc[nH]1", "growth": "78.2%"}, {"smiles": "O=C(c1ccc(O)cc1)C1[C@H](c2ccc(Br)cc2)[C@@H](c2ccccc2)NC12C(=O)Nc1ccccc12", "note": "(stereo not given in full)", "growth": "43.6%"}, {"smiles": "C=C1CCC2C3(C)COC(c4ccccc4F)OC3CCC2(C)C1C/C=C1/C(=O)OCC1O", "note": "(stereo not given)", "growth": "-76.8% (active)"}, {"smiles": "C=C1CCC2C3(C)COC(c4c(F)cccc4F)OC3CCC2(C)C1C/C=C1/C(=O)OCC1O", "note": "(stereo not given)", "growth": "-62.7% (active)"}, {"smiles": "COc1cccc(/C=C2\\N=C(C)N(CCc3ccc(S(N)(=O)=O)cc3)C2=O)c1", "growth": "98.2%"}, {"smiles": "C=C1CCC2C3(C)COC(c4cccc(F)c4)OC3CCC2(C)C1CC(O)C1=CCOC1=O", "note": "(stereo not given)", "growth": "90.8%"}, {"smiles": "Cn1cc(-c2cc(N)n3nc(-c4c[nH]c5ccc(Br)cc45)cc3n2)c2cccnc21", "growth": "-92.4% (active)"}, {"smiles": "C=C1CCC2C3(C)COC(c4c(F)cccc4F)OC3CCC2(C)C1CC(O)C1=CCOC1=O", "note": "(stereo not given)", "growth": "96.3%"}, {"smiles": "Brc1ccc(/C=C/c2n(Cc3ccc4ccccc4c3)c3ccccc3[n+]2Cc2ccc3ccccc3c2)cc1", "growth": "-87.8% (active)"}, {"smiles": "O=C(Nc1ccc(I)cc1)Nc1nc2ccc([N+](=O)[O-])cc2s1", "growth": "-99.7% (active)"}, {"smiles": "O=C(N/N=C/c1ccc(B(O)O)o1)c1[nH]c2ccc(Br)cc2c1-c1ccccc1", "growth": "61.1%"}, {"smiles": "CONC[C@]1(C)C=C2C(=O)[C@](C)(O)C3(CC3)C(C)=C2[C@H]1O", "growth": "-73.5% (active)"}, {"smiles": "O=C(Nc1cccc(-c2cn(-c3ccc4oc(=O)ccc4c3)nn2)c1)Nc1cc(C(F)(F)F)cc(C(F)(F)F)c1", "growth": "29.8%"}, {"smiles": "CCCCCCCCCCCCCCCCCCCC(=O)NCCc1c[nH]c2ccc(OC(=O)CCCC(=O)OCCOOCCOOCCOOCCOOCCOOCCOOCCOOCCOOCCOOCCOOCCOOCCOC)cc12", "growth": "102%"}, {"smiles": "COc1ccc(/C(C)=N/N=C2C(=O)N(C)c3ccc(Br)cc32)cc1S(N)(=O)=O", "growth": "64.2%"}, {"smiles": "N#Cc1c(NC(=O)c2ccc(C(F)(F)F)cc2C(F)(F)F)sc2c1CCC(=O)C2", "growth": "-86.8% (active)"}, {"smiles": "CNCc1cccc2c1OCCCCCC[C@@](C)(O)CC1(CC1)S(=O)(=O)c1ccc(cc1)-c1cnc(N)c(n1)C(=O)N2", "growth": "-75.2% (active)"}, {"smiles": "COc1cc(OC(F)(F)F)ccc1C(=O)Nc1sc2c(c1C#N)CCC(=O)C2", "growth": "85%"}, {"smiles": "Nc1n[nH]c2cccc(C#Cc3cccc(NC(=O)Nc4cc(C(F)(F)F)cc(C(F)(F)F)c4)c3)c12", "growth": "-67.6% (active)"}, {"smiles": "N#Cc1c(-c2ccc(F)cc2)nc(SCc2ccc([N+](=O)[O-])cc2)nc1N1CCOCC1", "growth": "42.8%"}, {"smiles": "CC1=N/C(=C\\c2ccc(N(C)C)cc2)C(=O)N1CCc1ccc(S(N)(=O)=O)cc1", "growth": "93.4%"}, {"smiles": "CN(CCF)c1ccc(/C=C/C(=O)c2ccc(N)cc2O)cc1", "growth": "102%"}, {"smiles": "O=C(c1ccc(Cl)cc1)C1[C@H](c2ccccc2Br)[C@@H](c2ccccc2)NC12C(=O)Nc1ccccc12", "note": "(stereo not given in full)", "growth": "39.6%"}, {"smiles": "O=C(Nc1cc(Cl)cc(Cl)c1)Nc1cc(Cl)cc(Cl)c1", "growth": "-40.5% (active)"}, {"smiles": "O=C(c1ccc(O)cc1)C1[C@H](c2ccc(Br)cc2)[C@@H](c2ccccc2)NC12C(=O)Nc1ccc(Br)cc12", "note": "(stereo not given in full)", "growth": "-49.3% (active)"}, {"smiles": "COc1ccccc1[C@H]1C(C(=O)c2ccc(O)cc2)C2(N[C@@H]1c1ccccc1)C(=O)Nc1ccc(Br)cc12", "note": "(stereo not given in full)", "growth": "66.3%"}, {"smiles": "CN1CCN(c2ccc(C(=O)/C=C/c3ccc(C#N)cc3)cc2)CC1", "growth": "90.4%"}, {"smiles": "CC(C)(C)Nc1nc2cc(Cl)c(Cl)cc2nc1S(C)(=O)=O", "growth": "-78.5% (active)"}, {"smiles": "COc1cc(/C=C/C(=O)c2cc(OC)c(OC)c(OC)c2)ccc1Oc1nc(Nc2ccc(F)cc2)nc(N(C)C)n1", "growth": "-40.3% (active)"}, {"smiles": "C=C1CCC2C3(C)COC(c4cc(F)cc(F)c4)OC3CCC2(C)C1C/C=C1/C(=O)OCC1O", "note": "(stereo not given)", "growth": "-78.8% (active)"}, {"smiles": "Cc1cc(C(F)(F)F)ccc1C(=O)Nc1sc2c(c1C#N)CCC(=O)C2", "growth": "-82.5% (active)"}, {"smiles": "N#Cc1c(Cl)nc(SCc2ccc(F)cc2)nc1-c1ccc(F)cc1", "growth": "112%"}]}]}
